Results on six compounds are retold here after the supplement of paper PMC9262897, “Low-cost anti-mycobacterial drug discovery using engineered E. coli” (Nature Communications, 2022).

Structures can show the parent of a compound that is named as a salt. ± gives the standard deviation of the averaged measurements.

Holding throughout (test): growth (OD600 after 10 h); higher = more growth (less inhibition)
Experiment [1] concerns E. coli TESEC Alr+ wild-type control. The settings on record: compound 0.1 mM; raw OD600 reference: median of DMSO wells 0.241, cell-free background 0.041. As for the experimental part:
(§1)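 TESEC Mtb Alr E. coli, or the Alr+ wild-type control, in 384-well plates with Prestwick library compounds at 0.1 mM and 1% DMSO, across arabinose induction levels of 1E3 to 1E7 nM. Growth is read as OD600 after 10 h at 37 °C in triplicate biological replicates.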

Experiment [2] has as its system E. coli TESEC Mtb Alr. To be noted: compound 0.1 mM. On the procedure: as §1
Experiment [3] deals with E. coli TESEC Mtb Asd. To be noted: compound 0.1 mM. As for the experimental part: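 TESEC E. coli strains in which the native enzyme is deleted and replaced by arabinose-inducible Mtb Asd, DapB, CysH or TrpD, each grown in its selective medium. Strains were screened against the Prestwick library at 0.1 mM and 1% DMSO in 384-well format at low and high arabinose induction. Growth is read as OD600 after 10 h in triplicate.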

The subject of experiment [4] is E. coli TESEC Alr+ wild-type control. The settings on record: compound 0.1 mM; raw OD600 reference: median of DMSO wells 0.49, cell-free background 0.052. On the procedure:
(§2)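 TESEC Mtb Alr E. coli (ΔaraC ΔtolC ΔentC Δalr ΔdadX, arabinose-inducible Mtb Alr) or the Alr+ wild-type control strain, grown in defined M9-fructose medium without D-alanine in 96-well plates with Prestwick library compounds at 0.1 mM and 1% DMSO. Low Alr induction is 0.1 µM arabinose and high induction is 10 mM arabinose.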

Experiment [5] deals with E. coli TESEC Mtb Alr. To be noted: compound 0.1 mM. On the procedure:
as §2
The source holds these as a separate data set.

[6] abbreviates: arabinose 1000 nM, raw OD600 reference: median of DMSO wells 0.294, cell-free background 0.041.
Setting [7] is: arabinose 10000 nM, raw OD600 reference: median of DMSO wells 0.264, cell-free background 0.041.
Setting [8] is: arabinose 100000 nM, raw OD600 reference: median of DMSO wells 0.201, cell-free background 0.041.
Setting [9] is: arabinose 1000000 nM, raw OD600 reference: median of DMSO wells 0.193, cell-free background 0.041.
The mark [10] stands for this setting: arabinose 10000000 nM, raw OD600 reference: median of DMSO wells 0.146, cell-free background 0.041.
Where [11] appears, read: arabinose induction (level): High, raw OD600 reference: median of DMSO wells 0.331, cell-free background 0.041.
[12] abbreviates: arabinose induction (level): Low, raw OD600 reference: median of DMSO wells 0.417, cell-free background 0.041.
Setting [13] is: arabinose 100 nM, raw OD600 reference: median of DMSO wells 0.413, cell-free background 0.052.
Where [14] appears, read: arabinose 10000000 nM, raw OD600 reference: median of DMSO wells […], cell-free background 0.052.

For `CCCC(C)(COC(N)=O)COC(=O)NC(C)C` (stereo not drawn) [Carisoprodol], the growth in experiment [1] stood at 0.237 ± 0.008; in experiment [2] (setting [6]), 0.287 ± 0.011; in experiment [2] (setting [7]), 0.283 ± 0.0077; in experiment [2] (setting [8]), 0.211 ± 0.014; in experiment [2] (setting [9]) it was 0.198 ± 0.0098; in experiment [2] (setting [10]), 0.142 ± 0.0024. The growth in experiment [3] (setting [11]) is 0.268 ± 0.02; in experiment [3] (setting [12]), 0.322 ± 0.083; in experiment [4], 0.594 ± 0.082; in experiment [5] (setting [13]), 0.403 ± 0.01; in experiment [5] (setting [14]), 0.341 ± 0.015.

With `Clc1ccc(C(OCCN2CCCCC2)c2ccccc2)cc1` (stereo not drawn) [Cloperastine hydrochloride], the growth worked out at 0.186 ± 0.0072 in experiment [1]; 0.232 ± 0.0029 in experiment [2] (setting [6]); 0.2462 ± 0.0014 in experiment [2] (setting [7]); 0.174 ± 0.0052 in experiment [2] (setting [8]); 0.0487 ± 0.0015 in experiment [2] (setting [9]); 0.0546 ± 0.00059 in experiment [2] (setting [10]). For the same compound, the growth came to 0.113 ± 0.002 in experiment [3] (setting [11]), 0.154 ± 0.0084 in experiment [3] (setting [12]), 0.4058 ± 0.0039 in experiment [5] (setting [13]) and 0.147 ± 0.085 in experiment [5] (setting [14]).

`CC(C)c1cccc(C(C)C)c1O` [Propofol]: the growth in experiment [1] amounted to 0.245 ± 0.0043; in experiment [2] (setting [6]), 0.309 ± 0.017; in experiment [2] (setting [7]), 0.255 ± 0.0092; in experiment [2] (setting [8]), 0.202 ± 0.0052; in experiment [2] (setting [9]), 0.175 ± 0.0063; in experiment [2] (setting [10]), 0.144 ± 0.0055. Moreover, the growth came to 0.441 ± 0.024 in experiment [3] (setting [11]); 0.439 ± 0.03 in experiment [3] (setting [12]); 0.55 ± 0.038 in experiment [4]; 0.389 ± 0.01 in experiment [5] (setting [13]); 0.328 ± 0.0056 in experiment [5] (setting [14]).

For the compound `CN1C[C@H](C(=O)N[C@]2(C)O[C@@]3(O)[C@@H]4CCCN4C(=O)[C@H](Cc4ccccc4)N3C2=O)C[C@@H]2c3cccc4[nH]cc(c34)C[C@H]21` [Dihydroergotamine tartrate], the growth in experiment [1] was 0.0782 ± 0.0015; in experiment [2] (setting [6]), 0.0712 ± 0.0052; in experiment [2] (setting [7]), 0.0692 ± 0.001; in experiment [2] (setting [8]) it was 0.0715 ± 0.0021; in experiment [2] (setting [9]), 0.0579 ± 0.0025; in experiment [2] (setting [10]), 0.082 ± 0.0022. The growth in experiment [3] (setting [11]) came out at 0.116 ± 0.013; in experiment [3] (setting [12]), 0.123 ± 0.0052; in experiment [5] (setting [13]), 0.282 ± 0.043; in experiment [5] (setting [14]), 0.0688 ± 0.0007.

On to `CC[N+]1(C)CCCC(OC(=O)C(O)(c2ccccc2)c2ccccc2)C1` (stereo not drawn) [Pipenzolate bromide], for which the growth in experiment [1] stood at 0.217 ± 0.0052; in experiment [2] (setting [6]), 0.284 ± 0.014; in experiment [2] (setting [7]), 0.258 ± 0.012; in experiment [2] (setting [8]), 0.169 ± 0.0056; in experiment [2] (setting [9]), 0.186 ± 0.0047; in experiment [2] (setting [10]), 0.133 ± 0.0034. The growth was 0.299 ± 0.035 in experiment [3] (setting [11]); 0.469 ± 0.025 in experiment [3] (setting [12]); 0.424 ± 0.016 in experiment [4]; 0.409 ± 0.023 in experiment [5] (setting [13]); 0.348 ± 0.025 in experiment [5] (setting [14]).

As for `CC(Cc1ccccc1)NCCC(c1ccccc1)c1ccccc1` (stereo not drawn) [Prenylamine lactate], the growth in experiment [1] stood at 0.04013 ± 0.00032; in experiment [2] (setting [6]) it was 0.03927 ± 0.00035; in experiment [2] (setting [7]), 0.0394 ± 0.0001; in experiment [2] (setting [8]), 0.0405 ± 0.001; in experiment [2] (setting [9]) it was 0.0393; in experiment [2] (setting [10]), 0.0397 ± 0.00052. Further, the growth in experiment [3] (setting [11]) came out at 0.0468 ± 0.00058; in experiment [3] (setting [12]), 0.0471 ± 0.00089; in experiment [5] (setting [13]), 0.276 ± 0.19; in experiment [5] (setting [14]), 0.0499 ± 0.00064.
